Source: PubChem BioAssay
An excerpt weighted towards active compounds, which were near 8.8% of everything screened.
KB-V1 cytotox = qHTS assay for MDR1-selective chemotherapeutics: Primary screen using the drug-selected MDR subline cells KB-V1; KB-V1 MDR cells viability, CellTiter-Glo, 72 h; Potency, µM (doses to about 46.1 µM), usual class: cytotoxic; hit rate 3.4% among 400,000; AID 1347076, 2019; also: potency is read from the fitted curve at half-maximal effect; nearly all actives have a fitted effect of over 60% in size
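In this primary screen, KB-V1 cells overexpressing P-gp are incubated with library compounds (lowest to highest concentration) for 72 h at 37 degrees C before a luminescent ATP viability read.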
KB-3-1 cytotox = qHTS assay for MDR1-selective chemotherapeutics: Primary screen using the parental adenocarcinoma cell KB-3-1; hit rate 1.4% among 400,000; KB-3-1 viability, CellTiter-Glo ATP luminescence, 72 h; Potency, µM (top dose mostly 46.1 µM), usual class: cytotoxic; also: potency is read from the fitted curve at half-maximal effect; nearly all actives have a fitted effect of over 60% in size
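Parental KB-3-1 viability, qHTS format: 72 h compound exposure, 37 °C; CellTiter-Glo; media-only wells and DMSO plates as controls; concentration-effect fits on corrected data.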
IL-1B inflam inh = qHTS for Inhibitors of Inflammasome Signaling: IL-1-beta AlphaLISA Primary Screen. THP-1 LPS/ATP IL-1B secretion, AlphaLISA, 16 h; active compounds read low. hit rate 4.7% among 360,000. activity change, % at 57.5 µM; in the data active = activity change below about -50%; inconclusive = mostly about -30% to -49%
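Secreted IL-1B measured by AlphaLISA bead assay after 16 h compound exposure of THP-1 cells; compounds (final up to 57.5 uM) added 1 h before LPS (250 ng/mL) and ATP (1.25 mM) stimulation; lower signal means less secretion.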
HT1080 IDH1KD tx = qHTS for induction of synthetic lethality in tumor cells producing 2HG: qHTS for the HT-1080-IDH1KD cell line. Potency, µM (titrated, usually from 46.1 µM), for inactives: top-dose activity, negative = toxicity, hits mostly cytotoxic. hit rate 2% among 360,000. HT-1080 IDH1 knockdown viability, ATP luminescence, 48 h;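 also: potency is read from the fitted curve at half-maximal effect; 0% = DMSO wells and -100% = cell-free medium wells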
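Viability of IDH1-knockdown HT-1080 fibrosarcoma cells was assessed by CellTiter-Glo after 48 h at 37 °C with titrated compound; concentration-effect curves were classified by fit quality and response size.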
HT1080-NT tox = qHTS for induction of synthetic lethality in tumor cells producing 2HG: qHTS for the HT-1080-NT fibrosarcoma cell line. HT-1080-NT fibrosarcoma viability, CellTiter-Glo ATP luminescence, 48 h. Potency, µM (doses to about 46.1 µM), without a hit: at the top dose activity, negative = less viability, actives largely listed as cytotoxic. hit rate 1.6% among 360,000. AID 686970, 2013;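 also: NT is the 2HG producing partner of a matched IDH1 knockdown line; potency is read from the fitted curve at half-maximal effect; 0% = DMSO-treated cells and -100% = media-only wells without cells; nearly all actives have a fitted effect of over 55% in size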
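HT-1080-NT; 750 cells/well; 5% FBS RPMI; 48 h compound, 37 degrees C; CellTiter-Glo luminescence; curve fitting and curve-class assignment.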
* hit, by the source's call; i = inactive; u = inconclusive; x = no result shown. Unless noted, calls follow the shape of the dose curve; as a rule, active = well fitted curve in the direction sought with a large enough effect; inconclusive = small, poorly fitted or top-dose-only effect, or another doubt; inactive = no such curve, though single readings can be large; an effect the other way counts as inactive or inconclusive. Unless noted, % is scaled to controls: 0 for no effect and ±100 for the full control effect.

SMILES | KB-V1 cytotox | KB-3-1 cytotox | IL-1B inflam inh | HT1080 IDH1KD tx | HT1080-NT tox
CCOc1ccc(CNC(=O)C2CCN(c3nn4c(=O)cc(C)nc4s3)CC2)cc1 | i | i | -4.1 | -5.6% | -7.8%
COc1ccc(-c2ccc(N(C)C)cc2)cc1[C@H]1[C@@H]2C=CCC[C@@]2(C)C(=O)N1Cc1ccccc1 | u | 18.4µM* | -24.3 | u | u
Cc1ccc(NC(=O)c2ccccc2NS(=O)(=O)c2ccc(Cl)s2)cc1S(=O)(=O)N1CCOCC1 | 20.6µM* | i | u | u | u
CC(=O)N(Cc1ccc(F)cc1)C1=C(NCCc2ccccc2)C(=O)c2ccccc2C1=O | u | 8.2µM* | -79.3* | 5.17µM* | 5.8µM*
Cc1ccc(NC(=O)C2(C)CCN2CCc2ccccc2)cc1 (stereo not drawn) | i | i | 0.0 | -9.9% | -22.2%
Cc1cccc(N2CCN(c3ccc4cc(S(=O)(=O)N5CCC(C)CC5)ccc4n3)CC2)c1C | i | i | x | x | x
O=C(CSc1nccn1Cc1ccc(F)cc1)NC1CCCCC1 | u | i | 5.7 | 6.1% | -0.5%
Cc1ccc(Cl)cc1NC(=S)N/N=C/c1cccc2ccccc12 | 2.06µM* | 5.8µM* | 47.3 | 2.59µM* | 3.66µM*
C[C@@H]1C(c2cccc(Cl)c2)=NN(c2ccccc2)[C@H]1C(=O)N1CCOC1=O | i | i | -77.7* | -12.9% | -8.8%
S=C(NCCN1CCOCC1)N1CCN(c2cccc(Cl)c2)CC1 | 4.61µM* | u | -92.1* | -4.4% | -2.5%
CC(=O)Nc1ccc(Nc2cc(C)nc3ccccc23)cc1 | i | i | -23.4 | 5.4% | 4.6%
Cc1ccccc1C(=O)NC1CCN(C(=O)Nc2ccccc2Cl)CC1 | i | i | u | 1.0% | -0.3%
CCOC(=O)C1(CCOc2ccccc2)CCN(Cc2cnc(SC)nc2)CC1 | u | i | u | -19.3% | -0.2%
O=C(Nc1ccc(N2CCN(C(=O)c3ccccc3)CC2)c(Cl)c1)c1ccc(Br)o1 | i | u | -100.7* | u | 7.08µM*
CC1CC(C)CN(C(=O)C2CCN(S(=O)(=O)c3cccc4cccnc34)CC2)C1 (stereo not drawn) | i | i | 1.4 | 0.3% | 9.7%
CCOC(=O)Nc1ccc2c(c1)N(C(=O)OCCN(C)C)c1ccccc1CC2 | i | i | -0.9 | -11.7% | -1.8%
COc1cc(/C=C/C(=O)c2ccc(NS(=O)(=O)c3ccc(C)cc3)cc2)cc(OC)c1O | i | u | -103.1* | u | u
Cc1cccc2cc(CN(Cc3ccco3)C(=O)NC3CCCCC3)c(=O)[nH]c12 | 3.66µM* | i | u | -1.8% | -4.5%
COCc1ccc(CN2CCCC(CO)(Cc3ccccc3C)C2)o1 (stereo not drawn) | u | i | 13.2 | -7.1% | -8.3%
Cc1sc(NC(=O)c2cccs2)c(C(N)=O)c1C | i | i | -58.7* | -20.1% | 5.9%
COc1cc2c(cc1OC)C(=O)C(Br)CC2 (stereo not drawn) | i | u | 1.7 | u | u
COc1ccc(CCNC(=O)c2c(O)c3c([nH]c2=O)CCCC3)cc1OC | i | i | 21.2 | 4.5% | 13.8%
O=C1CSC(=Nc2cccc(Cl)c2Cl)N1Cc1cccnc1 | 16.4µM* | i | -52.1* | -25.6% | -11.5%
Cc1ccc(C2=NN=C(NC(=O)CSc3nncn3C)SC2)cc1 | i | i | u | u | u
Oc1ccc(C=Nc2ccc(N3CCOCC3)cc2)c(O)c1 | u | i | 2.7 | -16.0% | -9.5%
SMILES | KB-V1 cytotox | KB-3-1 cytotox | IL-1B inflam inh | HT1080 IDH1KD tx | HT1080-NT tox
Cc1csc(SCCn2c(N3CCN(c4ccccc4)CC3)nc3c2c(=O)[nH]c(=O)n3C)n1 | 20.6µM* | i | -4.0 | 5.9% | -5.1%
N#CC1=C(SCC(=O)c2ccc(Br)cc2)NC2=C(C(=O)CCC2)C1c1ccco1 (stereo not drawn) | 20.6µM* | 10.3µM* | -7.3 | 10.3µM* | 13µM*
O=C1CCCN1c1ccc(S(=O)(=O)Nc2ccc3c(c2)OCCO3)cc1 | 18.4µM* | 18.4µM* | -10.2 | u | 5.01µM*
CC1CCN(CCOc2ccc(OCc3ccccc3)cc2)CC1 | 14.6µM* | i | u | -13.7% | -17.5%
O=C(NCc1ccccc1)c1ccc(C(=O)NCc2ccccc2)cc1 | i | i | 0.0 | 5.4% | 7.6%
CC(C)CC(NC(=O)c1ccc(Cl)cc1)C(=O)OCC(=O)c1ccc2c(c1)NC(=O)CO2 (stereo not drawn) | i | 7.31µM* | -85.7* | 8.2µM* | 10.3µM*
COc1ccc(OC)c(Nc2cc(C)nc3ccccc23)c1 | 18.4µM* | u | -12.7 | u | u
COC(=O)C1(C)NC(c2cccc(C)c2)C2C(=O)N(c3ccccc3)C(=O)C21 (stereo not drawn) | i | i | -21.7 | -2.2% | 0.0%
Cc1cc(Cl)ccc1OCC(=O)NNC(=O)c1cnccn1 | i | i | 1.8 | u | u
Cc1c(Cl)cccc1NS(=O)(=O)c1ccc(NS(=O)(=O)c2ccc3c(c2)OCCO3)cc1 | i | i | x | x | x
COc1ccc(CNC(=O)OC2CC3CC2[C@H]2CCCCN2C3=O)cc1 (stereo partly drawn) | i | i | 21.1 | 4.8% | 16.9%
CS(=O)(=O)N(CC(=O)Nc1cccc([N+](=O)[O-])c1)c1ccccc1 | i | i | -10.0 | -1.7% | 2.0%
Cc1ccc(C(=O)N2CCN=C2SCc2ccc([N+](=O)[O-])cc2)cc1 | u | u | u | -13.5% | -4.8%
Cc1ccc(-c2nc(Nc3ccc(N4CCOCC4)cc3)c3ccccc3n2)cc1 | i | i | x | 20.6µM* | 18.4µM*
Cc1nc(NC(=O)C(C)(C)C)sc1-c1nc(N)sc1-n1cc(-c2ccccc2)nn1 | i | i | 15.5 | 10.2% | 2.7%
O=C(Nc1ccc2c(c1)OCO2)c1cc(-c2ccncc2)nc2ccccc12 | u | u | 6.1 | 18.4µM* | 18.4µM*
CN(C)/C=N/c1nc2nccc(-c3cccc(Cl)c3)n2n1 | i | i | -51.7* | 7.8% | 3.0%
